Screens as filed in PubChem.
SIRT5 block = inhibitors of human sirtuin-5 desuccinylase. AID 652115. Purified SirT5, succinyl-peptide AMC, trypsin-coupled fluorescence. hit rate 1.1% among 330,000. Q9NXA8. inhibition, % at 15 µM; in the data active means inhibition above about 15%
Target sequence (Q9NXA8 whole entry, looked up): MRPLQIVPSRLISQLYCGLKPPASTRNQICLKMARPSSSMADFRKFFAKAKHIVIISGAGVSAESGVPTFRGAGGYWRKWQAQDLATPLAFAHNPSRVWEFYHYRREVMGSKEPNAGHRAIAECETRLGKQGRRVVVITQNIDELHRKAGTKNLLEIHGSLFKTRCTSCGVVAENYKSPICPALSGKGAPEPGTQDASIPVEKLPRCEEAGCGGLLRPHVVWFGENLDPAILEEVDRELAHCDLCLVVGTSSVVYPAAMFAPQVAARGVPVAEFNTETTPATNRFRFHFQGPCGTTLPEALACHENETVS
PDI turbidity = blocks human protein disulfide isomerase activity; hit rate 0.052% among 350,000; PDI insulin aggregation turbidity, A650, 90 min; inhibition, % at 10 µM;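 active means mean inhibition across replicates of 30% or more, whatever share of single replicates reach that level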
HDAC3 inhib = inhibitors of human histone deacetylase 3; inhibition, % at 8.3 µM; recombinant HDAC3, fluorogenic peptide/trypsin coupled, fluorescence; hit rate 0.15% among 320,000; in the data active means inhibition above about 26%, passing the limit was not always enough
ERAP1 HTS inh = ERAP1 (human) enzyme inhibition. Q9NZ08. recombinant ERAP1, Leu-AMC fluorescence, 60 min. inhibition, % at 10.7 µM. hit rate 0.15% among 340,000. AID 652197;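 active means mean replicate inhibition of at least 30%, or all replicates individually reaching that 30% level; inactive means mean below 30% and not every replicate reaching it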
ERp5 block = ERp5 (human) disulfide isomerase inhibition. Q15084. ERp5 insulin aggregation, absorbance 650 nm, 90 min. AID 651711. inhibition, % at 9.99 µM. hit rate 0.05% among 350,000;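 active means mean replicate inhibition above about 25%, with every replicate also reaching it, limit read from the data, passing the limit was not always enough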
Target sequence (Q15084 whole entry, looked up): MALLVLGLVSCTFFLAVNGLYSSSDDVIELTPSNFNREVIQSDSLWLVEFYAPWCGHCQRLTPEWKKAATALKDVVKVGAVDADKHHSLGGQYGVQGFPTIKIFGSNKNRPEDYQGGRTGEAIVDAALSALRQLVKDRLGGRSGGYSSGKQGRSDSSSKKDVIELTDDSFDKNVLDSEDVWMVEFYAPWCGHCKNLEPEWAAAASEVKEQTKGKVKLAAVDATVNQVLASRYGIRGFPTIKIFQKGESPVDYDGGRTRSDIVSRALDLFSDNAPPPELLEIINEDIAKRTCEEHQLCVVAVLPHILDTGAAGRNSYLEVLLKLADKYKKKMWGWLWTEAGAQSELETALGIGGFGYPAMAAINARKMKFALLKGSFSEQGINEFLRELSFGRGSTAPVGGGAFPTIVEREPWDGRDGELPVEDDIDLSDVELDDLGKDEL
Large screens that a line does not name were inactive; ! = a repeat was not active. The full list was thinned out, with hits kept by preference.

O=C(CSc1nnc(SCc2cccc3ccccc23)s1)c1ccc2c(c1)OCO2	HDAC3 inhib 38 (no result: SIRT5 block, ERAP1 HTS inh, ERp5 block)
COc1ccc(C(=O)NCc2nnc(SCC(=O)c3ccccc3)o2)cc1	none
CN(C)C(=O)CSc1nnc([C@H](Cc2ccccc2)NC(=O)OC(C)(C)C)o1	none
C[C@@H]1CN([C@H](C)CO)C(=O)Cc2cc(NS(=O)(=O)c3ccc(F)cc3)ccc2O[C@@H]1CN(C)S(=O)(=O)c1cn(C)cn1	ERp5 block 27 (no result: PDI turbidity, HDAC3 inhib)
CN(C)C(=O)c1ccc(-c2ccc([C@H]3[C@@H](C#N)N(S(C)(=O)=O)[C@H]3CO)cc2)cc1	none (no result: PDI turbidity, HDAC3 inhib)
O=C(C[C@@H]1C[C@H]2c3cc(NS(=O)(=O)c4ccc(F)cc4)ccc3O[C@H]2[C@@H](CO)O1)NCc1ccc(-c2ccccc2)cc1	SIRT5 block 16 (no result: PDI turbidity, HDAC3 inhib)
CCC(=O)N[C@@H]1CC[C@@H](CCNS(=O)(=O)c2ccc(Cl)cc2)O[C@H]1CO	none (no result: PDI turbidity, HDAC3 inhib)
C[C@@H]1CCCCO[C@@H](CN(C)C(=O)Nc2cccc3ccccc23)[C@H](C)CN([C@H](C)CO)C(=O)c2cc(NS(=O)(=O)c3ccccc3)ccc2O1	none (no result: PDI turbidity, HDAC3 inhib)
CC(C)NC(=O)N(C)C[C@H]1Oc2ccc(NC(=O)Cc3ccccc3)cc2C(=O)N([C@H](C)CO)C[C@@H]1C	SIRT5 block 20!
CO[C@H]1CN(C)C(=O)c2ccc(NC(=O)C3CCOCC3)cc2OC[C@@H](C)NC[C@@H]1C	none (no result: PDI turbidity, HDAC3 inhib)
Cc1cccc(/N=C/c2c(O)cc(C)oc2=O)n1	SIRT5 block 15
OC[C@@H]1[C@H](c2ccccc2)C2(CN(Cc3ccccc3)C2)N1Cc1ccncc1	none (no result: PDI turbidity, HDAC3 inhib)
C/C=C/c1cnc2c(c1)C(=O)N([C@@H](C)CO)C[C@H](C)[C@@H](CN(C)C(=O)Cc1ccccn1)O2	none (no result: PDI turbidity, HDAC3 inhib)
O=C(CC1SC(N2CCCCC2)=NC1=O)Nc1cccc(C(=O)Nc2ncccc2O)c1 (stereo not drawn)	HDAC3 inhib 65
COC(=O)C1=C(C)NC(=O)NC1c1ccc(-c2ccc(Cl)cc2)o1 (stereo not drawn)	HDAC3 inhib 45
CN1C(=O)c2cc(NC(=O)c3cccs3)ccc2OC[C@@H]2O[C@H](CC(=O)O)CC[C@@H]21	none (no result: PDI turbidity, HDAC3 inhib)
C[C@@H]1CCCCO[C@H](CN(C)Cc2ccc(C(=O)O)cc2)[C@H](C)CN([C@H](C)CO)C(=O)c2cc(NS(=O)(=O)c3cccs3)ccc2O1	SIRT5 block 21 (no result: PDI turbidity, HDAC3 inhib)
COc1cc(/C=C2\SC(=S)N(NS(=O)(=O)c3ccc(C)cc3)C2=O)ccc1O	PDI turbidity inconclusive (no result: HDAC3 inhib)
C[C@@H]1CN([C@@H](C)CO)C(=O)c2cc(NS(=O)(=O)c3cn(C)cn3)ccc2O[C@@H](C)CCCCO[C@H]1CN(C)C(=O)Cc1ccccc1	SIRT5 block 17 (no result: PDI turbidity, HDAC3 inhib)
COc1ccc(C(C)C)cc1S(=O)(=O)NCC1CCCO1 (stereo not drawn)	SIRT5 block 15
CCNC(=O)C1CCCN(C(=O)c2ccc(OC)c(OC)c2)CC1 (stereo not drawn)	SIRT5 block 17 (no result: HDAC3 inhib)
C[C@@H]1CCCCO[C@H](CN(C)Cc2ccc(C(F)(F)F)cc2)[C@@H](C)CN([C@H](C)CO)C(=O)c2cc(NS(=O)(=O)c3ccc(F)cc3)ccc2O1	none (no result: PDI turbidity, HDAC3 inhib)
Cc1ccc(S(=O)(=O)Nc2ccc3c(c2)C(=O)N([C@H](C)CO)C[C@H](C)[C@@H](CN(C)C(=O)Cc2ccccc2)OCCCC[C@H](C)O3)cc1	none (no result: PDI turbidity, HDAC3 inhib)
CCCn1nnnc1SCC(=O)c1ccc2c(c1)OCCO2	HDAC3 inhib 50 (no result: SIRT5 block, ERAP1 HTS inh, ERp5 block)
Cc1ccc(/C=C2\SC(=S)N(CCC(=O)NNC(=O)c3ccc(O)cc3)C2=O)cc1	none
COc1ccc(-c2cc(C(F)(F)F)nc(S(=O)(=O)CCCC(=O)Nc3cc(C)on3)n2)cc1OC	ERAP1 HTS inh 37 (no result: HDAC3 inhib)
CN1C(=O)c2cc(NC(=O)C3CCCCC3)ccc2OC[C@@H]2O[C@@H](CC(=O)NC3CCCC3)CC[C@H]21	ERp5 block 31 (no result: PDI turbidity, HDAC3 inhib)
Cc1ccc2ccccc2[n+]1CCCS(=O)(=O)[O-]	none (no result: SIRT5 block, ERAP1 HTS inh, ERp5 block)
O=C1CCC(=O)N1c1nc2nc(-c3ccccc3)cc(-c3ccccc3)n2n1	PDI turbidity 33 (no result: SIRT5 block, ERAP1 HTS inh, ERp5 block)
O=C(C[C@@H]1C[C@H]2c3cc(NS(=O)(=O)c4ccc(F)cc4)ccc3O[C@H]2[C@H](CO)O1)NCc1ccccc1	none (no result: PDI turbidity, HDAC3 inhib)
CCCCCCCCCC[N+](C)(C)CC/C=C1/c2ccccc2Sc2ccc(Cl)cc21	HDAC3 inhib 35 (no result: SIRT5 block, ERAP1 HTS inh, ERp5 block)
C[C@@H]1CCCCO[C@@H](CN(C)Cc2ccc(C(F)(F)F)cc2)[C@H](C)CN([C@@H](C)CO)C(=O)c2cc(NS(=O)(=O)c3ccc(F)cc3)ccc2O1	SIRT5 block 19 (no result: PDI turbidity, HDAC3 inhib)
CCOC(=O)C(O)(NC(=O)c1cccnc1)C(F)(F)F (stereo not drawn)	HDAC3 inhib 42 (no result: SIRT5 block, ERAP1 HTS inh, ERp5 block)
CNC[C@H]1Oc2ccc(NC(=O)Cn3cnnn3)cc2C(=O)N([C@@H](C)CO)C[C@@H]1C	none (no result: PDI turbidity, HDAC3 inhib)
CC=Cc1ccc2n(c1=O)C[C@@H]1[C@@H](CO)[C@H](C(=O)NCc3ccccn3)[C@H]2N1CCC (mixture of isomers)	none (no result: PDI turbidity, HDAC3 inhib)
C[C@@H]1CCCCO[C@@H](CN(C)Cc2ccc(C(=O)Nc3ccccc3N)cc2)[C@@H](C)CN([C@H](C)CO)C(=O)c2cc(NS(=O)(=O)c3cccs3)ccc2O1	ERp5 block 70 (no result: PDI turbidity, HDAC3 inhib)
C[C@@H]1CN([C@@H](C)CO)C(=O)Cc2cc(NC(=O)C3CCCCC3)ccc2O[C@@H]1CN(C)S(=O)(=O)c1cn(C)cn1	none (no result: PDI turbidity, HDAC3 inhib)
CSc1nnc([C@H](Cc2c[nH]c3ccccc23)NC(=O)OC(C)(C)C)o1	none
CC1=CC(C)(C)NC(=S)N1c1ccccc1C	none
C[C@@H]1CCCCO[C@@H](CN(C)C(=O)CCCN(C)C)[C@@H](C)CN([C@H](C)CO)C(=O)c2cc(NC(=O)Nc3ccccc3)ccc2O1	none (no result: PDI turbidity, HDAC3 inhib)
COc1ccccc1NC(=O)CSC(N)=O	HDAC3 inhib 63 (no result: SIRT5 block, ERAP1 HTS inh, ERp5 block)
CCCNC(=O)N1CC2(C1)[C@H](c1ccccc1)[C@@H](CO)N2Cc1cccc(F)c1	none (no result: PDI turbidity, HDAC3 inhib)
C[C@@H]1CN([C@H](C)CO)C(=O)Cc2cc(NC(=O)c3ccncc3)ccc2O[C@H]1CN(C)S(=O)(=O)c1cn(C)cn1	ERp5 block 77 (no result: PDI turbidity, HDAC3 inhib)
C[C@H](CO)N1C[C@H](C)[C@H](CN(C)C(=O)Nc2cccc3ccccc23)Oc2ccc(NC(=O)CCC(F)(F)F)cc2C1=O	none (no result: PDI turbidity, HDAC3 inhib)
COCC(=O)N1CC(=O)N2[C@H](C1)[C@@H](c1ccc(-c3ccccc3C)cc1)[C@@H]2CO	none (no result: PDI turbidity, HDAC3 inhib)
CN(C)S(=O)(=O)c1ccc(Cl)c(NC(=O)CSc2nnnn2-c2ccc(O)cc2)c1	PDI turbidity 41.2 (no result: HDAC3 inhib)
C=C1c2cccc(O)c2C(=O)C2C(=O)[C@]3(O)C(=O)C(C(N)=O)C(=O)[C@@H](N(C)C)[C@@H]3[C@@H](O)[C@H]12 (stereo partly drawn)	SIRT5 block 46 (no result: HDAC3 inhib)
COc1ccc(NCc2nnc(SCC(=O)c3ccc(OC)cc3)o2)cc1	HDAC3 inhib 41 (no result: SIRT5 block, ERAP1 HTS inh, ERp5 block)
CCOc1ccc(C(=O)Nc2ccc(C(F)(F)F)n(C)c2=O)cc1	none
C[C@@H]1CCCCO[C@@H](CN(C)Cc2ccc(C(F)(F)F)cc2)[C@H](C)CN([C@@H](C)CO)C(=O)c2cc(NS(=O)(=O)c3cccs3)ccc2O1	SIRT5 block 19 (no result: PDI turbidity, HDAC3 inhib)
